This excerpt belongs to a sample that is enriched for hits.
FECH inh = inhibitors of human ferrochelatase, primary screen, biochemical, purified FECH, Ni-mesoporphyrin absorbance; Ferrochelatase, mitochondrial (Homo sapiens), P22830; Ni-mesoporphyrin absorbance 550 nm; calls only at 10 µM (by protocol); actives 3.3% (n = 20,000);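 active means enzyme reaction rate more than 3 SD below the solvent-only control wells on the same plate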;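 further: lower slope than DMSO wells means FECH inhibition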
Target sequence (P22830 whole entry, looked up): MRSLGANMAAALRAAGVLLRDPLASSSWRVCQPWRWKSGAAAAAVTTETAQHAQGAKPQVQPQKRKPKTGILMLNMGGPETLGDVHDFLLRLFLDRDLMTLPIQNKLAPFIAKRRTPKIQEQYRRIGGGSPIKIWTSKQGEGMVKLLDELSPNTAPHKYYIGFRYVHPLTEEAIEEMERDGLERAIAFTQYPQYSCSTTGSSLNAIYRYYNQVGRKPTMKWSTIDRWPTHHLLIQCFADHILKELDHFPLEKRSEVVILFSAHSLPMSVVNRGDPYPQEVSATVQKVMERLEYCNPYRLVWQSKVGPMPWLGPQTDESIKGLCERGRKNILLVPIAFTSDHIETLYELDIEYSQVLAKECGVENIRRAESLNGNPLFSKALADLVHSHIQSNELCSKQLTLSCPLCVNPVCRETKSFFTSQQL
The depositor's hits bear a star; i = inactive; + = active, no number.

SMILES	FECH inh
NS(=O)(=O)c1ccc(CCNC(=O)CN2CCC(C(=O)N3CCCCC3)CC2)cc1	i
Cc1ccc(OCC(=O)Nc2ccc(C)c(OCc3cc(=O)n4cccc(C)c4n3)c2)cc1C	+
CCCC(C)CN1CCC(n2cc(-c3ccccc3)nn2)CC1 (stereo not given)	i
O=C(CN1c2ccc(Br)cc2-c2ccccc2S1(=O)=O)Nc1ccc(F)cc1F	i
CCOC(=O)c1ccccc1NC(=O)CN1CCN(Cc2ccc(F)cc2)S1(=O)=O	i
CCn1c(=O)n(Cc2cccc(OC)c2)c(=O)c2cnc(-c3ccc(Cl)cc3)nc21	i
Cc1cc(C)n2nc(CN(C(=O)c3cccc(Cl)c3)c3ccccc3)nc2n1	i
O=C1CN(Cc2ccccc2)S(=O)(=O)c2ccccc2N1Cc1ccccc1F	+
COc1ccccc1NCc1cc(=O)n2[nH]c(NCc3ccccc3)nc2n1	i
CCOC(=O)c1ccccc1NC(=O)CN1CCN(Cc2ccc(F)cc2Cl)S1(=O)=O	+
Cc1cccc(C(=O)Nc2ccccc2Sc2c(C)c(C)nc3ncnn23)c1	+
CCc1c(C)nc2ncnn2c1Sc1ccc(NS(=O)(=O)c2cccc(Cl)c2)cc1	i
O=c1cc(CNc2cccc(C(F)(F)F)c2)nc2nc(NCc3ccccc3)[nH]n12	i
CCOc1ccccc1NC(=O)Nc1ccc(Sc2c(CC)c(C)nc3ncnn23)cc1	i
CCc1c(C)nc2ncnn2c1Sc1ccccc1NC(=O)c1cccc(C)c1	i
CCCc1c(C)nc2ncnn2c1Sc1ccc(NC(=O)c2ccccc2C)cc1	+
Cc1ccc(-c2cc(Nc3cccc(Br)c3)nc(C)n2)cc1	i
CCOc1ccccc1NC(=O)CN1CCN(Cc2ccccc2Cl)S1(=O)=O	i
Cc1ccc(Nc2nc(N3CCN(C)CC3)nc3c2cnn3-c2ccccc2)cc1	i
CCc1c(C)nc2ncnn2c1Sc1ccc(NC(=O)Nc2cc(OC)ccc2OC)cc1	i
COc1ccc(C2C=C(c3ccc(Cl)cc3)Nc3nc(NS(=O)(=O)c4ccc(Cl)cc4)nn32)cc1 (stereo not given)	i
Cc1ccc(CNC(=O)c2nc[nH]c2C(=O)NCc2ccccn2)o1	+
CCCCCNC(=O)C1CCN(c2ccc(-c3ccc(F)cc3)nn2)CC1	i
CCCc1cc(=O)n2[nH]c(CNc3ccccc3)nc2n1	+
Cc1ccc(C(=O)Nc2cc(C)nn2-c2ncnc3c2cnn3-c2cccc(C)c2C)cc1	+
SMILES	FECH inh
COc1ccc(CNc2nc3nc(CN4CCN(c5ccccc5)CC4)cc(=O)n3[nH]2)cc1	i
CCOCCCNC(=O)c1ccc(CN2C(=O)CCn3nc(-c4ccc(OC)cc4)cc32)cc1	i
Cc1ccc(-n2ncc3c(-n4nc(C)cc4NC(=O)c4ccccc4)ncnc32)c(C)c1	i
COC(=O)c1ccc(NC(=O)CN2CCCN(Cc3ccccc3)S2(=O)=O)cc1	i
CCCc1c(C)nc2ncnn2c1Sc1ccc(NC(C)=O)cc1	i
CCCNC(=O)c1[nH]cnc1C(=O)NCCc1c[nH]c2ccccc12	i
Cn1ncc2c(NCCNC(=O)c3cccnc3)nc(C(C)(C)C)nc21	i
CNS(=O)(=O)CCNCC1(O)CCCN(Cc2cccc(C)c2)C1=O (stereo not given)	i
c1ccc(CCc2nc(-c3ccc4n[nH]nc4c3)n(-c3ccccn3)n2)cc1	i
Cc1ccc(C(C)NC(=O)CN2CCC(OCc3cccnc3)CC2)cc1 (stereo not given)	i
Cc1ccc(NCc2nc3nc4c(c(=O)n3[nH]2)CCC4)c(C)c1	+
Cc1ccc(NC(=O)COc2ccccc2)cc1OCc1cc(=O)n2cccc(C)c2n1	+
O=C(NC1CCCC1)c1nc[nH]c1C(=O)NCc1ccccc1	i
CN(C)CC1(O)CCCN(C(=O)c2cccc(CC3CCNCC3)c2)CC1 (stereo not given)	i
Cc1nc2nc(-c3ccccc3)nn2c(Sc2ccccc2NC(=O)Cc2ccccc2)c1C	i
Cc1cccc(NS(=O)(=O)c2ccc(N)c(S(N)(=O)=O)c2)c1	i
Cc1cccc(-c2c(-c3ccccc3)ncn2CCN2CCOC2=O)c1C	i
CCN(C(=O)CSCc1nc(-c2ccc(Cl)cc2)no1)c1ccccc1	i
CS(=O)(=O)N1CCC(NCC2(N3CCOCC3)CCCCC2)CC1	i
O=C(NC1CC1)C1CCN(c2ccc(-c3cccs3)nn2)CC1	i
CCCc1c(C)nc2ncnn2c1Sc1ccc(NC(=O)Nc2cccc(OC)c2)cc1	+
O=C(NCC1=CCCN(CC(=O)N2CCOCC2)C1)c1cccs1	i
Cc1ccc(NC(=O)CN2CCN(Cc3ccc(F)cc3Cl)S2(=O)=O)c(Cl)c1	i
CN1CCC2(CCN(C(=O)c3ccccc3-c3ncn[nH]3)CC2)C1	i
Cc1cccc(-n2c(CN3CCN(S(=O)(=O)c4ccc(Cl)s4)CC3)nc3cccnc32)c1	i
SMILES	FECH inh
CCN(CC)c1ncc(NS(=O)(=O)c2ccc(OC)cc2)cc1C(=O)O	i
COc1ccc(C)cc1N(C)C(=O)Cn1c(=O)c2cnc(-c3ccccc3)nc2n(C)c1=O	i
O=c1cc(CNc2cccc(C(F)(F)F)c2)nc2nc(NCc3ccc(F)cc3)[nH]n12	i
Cc1cccc(NC(=O)CN2CCN(Cc3ccc(F)cc3)S2(=O)=O)c1	i
O=c1cc(CNc2ccc(F)cc2)nc2nc(NCc3ccccc3)[nH]n12	i
COCCNC(=O)c1nc[nH]c1C(=O)NCc1ccccc1	+
CC(C)c1cc(=O)n2[nH]c(CNc3ccccc3)nc2n1	+
COCc1noc(-c2ccc(-c3cc(C)cc(C)c3)nc2)n1	i
Cc1ccc2cc(C3(O)CCN(C(=O)[C@@H]4C[C@@H]5C=C[C@H]4C5)CC3)ccc2n1	i
Cc1nc(CCNC(=O)C(C)(C)NC(=O)c2cccs2)nc2c1CCCC2	i
O=C(c1ccccn1)N1C[C@H]2OC(=O)N(CCCN3CCOCC3)[C@H]2C1	i
OCCN1CCN(c2nc(Nc3ccc(F)cc3)c3cnn(-c4ccccc4)c3n2)CC1	i
CN1C(=O)C2CCCCN2c2ccc(C(=O)N3CCN(c4ccccc4)CC3)cc21 (stereo not given)	i
COc1cc(OC)cc(C(=O)Nc2ccccc2SCc2cc(=O)n3c(ncn3C(C)C)n2)c1	i
COc1ccc(CNC(=O)C2CCCN2S(=O)(=O)c2ccc3c(c2)CCCC(=O)N3)cc1 (stereo not given)	i
CCc1c(C)nc2ncnn2c1Sc1ccc(NC(=O)Nc2ccc(C)c(F)c2)cc1	+
Cc1cc(C)n2nc(CN(C(=O)c3ccc(F)cc3)c3ccc(Cl)cc3)nc2n1	i
CCOc1ccc(CCNC(=O)c2cccn2-c2nnc(N3CCCCC3)s2)cc1	i
CCc1ccc(S(=O)(=O)N2CCC(n3c(C(F)(F)F)nc4cccnc43)CC2)cc1	i
CCOc1ccc(NC(=O)CN2CCN(Cc3cccc(C)c3)S2(=O)=O)cc1	i
CSc1nc(NCCN2CCOCC2)c(C#N)c(-c2ccccc2)n1	i
COc1ccc(C2C=C(c3ccccc3)Nc3nc(NC(=O)c4ccc(Cl)cc4)nn32)cc1 (stereo not given)	i
CN(CCc1nc2ccc(F)cc2[nH]1)C(=O)[C@@H]1Cc2ccccc2N1	i
Cc1cc(C)n2nc(CN(c3ccc(F)cc3)S(=O)(=O)c3ccccc3)nc2n1	i
Cc1ccc(NC(=O)CN2C(=O)CN(C)C(=O)c3ccccc32)cc1	i
COCCn1cnnc1Cn1ccnc1-c1ccccc1C	i
O=C(O)c1cc(Br)cc(S(=O)(=O)NCc2ccco2)c1	i

From PubChem BioAssay
